Measurements published in PubChem BioAssay (NCI).
The panel holds about 83,000 compounds, 20% with a hit somewhere; the sample as a whole holds those more often.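 Assay: single dose, 48 h. Readout: percent growth (0 = no net growth; negative = cell death). Active: <10.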 Unmarked numbers belong to inactive results. The source made the active and inactive calls.

What was measured:
Assay in all cases: NCI-60 one-dose screen, 48 h (100 = growth as untreated, 0 = no growth, -100 = all killed)
Settings in all cases: 10 µM unless noted
SK-MEL-2 melanoma = tested on: SK-MEL-2 melanoma
EKVX NSCLC = tested on: EKVX NSCLC
SN12C renal = tested on: SN12C renal
UO-31 renal = tested on: UO-31 renal
TK-10 renal = tested on: TK-10 renal
ACHN renal = tested on: ACHN renal
CAKI-1 renal = tested on: CAKI-1 renal
A498 renal = tested on: A498 renal
CCRF-CEM leukemia = tested on: CCRF-CEM leukemia
MOLT-4 leukemia = tested on: MOLT-4 leukemia

Row | Structure (SMILES) | growth (SK-MEL-2 melanoma) | growth (EKVX NSCLC) | growth (SN12C renal) | growth (UO-31 renal) | growth (TK-10 renal) | growth (ACHN renal) | growth (CAKI-1 renal) | growth (A498 renal) | growth (CCRF-CEM leukemia) | growth (MOLT-4 leukemia)
1 | Cn1c(NCCc2ccc(O)c(O)c2)nc2c1c(=O)n(Cc1ccc(Cl)c(Cl)c1)c(=O)n2C | 91.2% | 81.2% | 71.5% | 34% | 65.9% | 41.8% | 62.8% | 98.4% | 17.8% | 11.8%
2 | CCOc1cc2ncc(C#N)c(Nc3ccc(OCc4cccc(F)c4)c(Cl)c3)c2cc1NC(=O)CC1CCSS1 (centres undefined) | 25.9% | 27.3% | 46% | 39.3% | 38.6% | 59.7% | 43% | 64% | 9.64% (active) | -25.2% (active)
3 | CCCc1cc(=O)n2c(C(=O)Nc3cccc(C(=O)OCC)c3)c(C(=O)Nc3ccc(F)cc3)sc2n1 | 63.4% [30 µM] | 92.8% [30 µM] | 28.8% [30 µM] | 15.7% [30 µM] | 45% [30 µM] | 38.9% [30 µM] | 17.3% [30 µM] | 8.74% [30 µM] (active) | 40.9% [30 µM] | 127% [30 µM]
4 | CCOC(=O)n1cc(-c2nonc2-c2cn(C)c3ncccc23)c2cc(F)ccc21 | 92.8% | 67.3% | 79.8% | 57.5% | 80.8% | 74.9% | 54.8% | 94.8% | 85% | 66.7%
5 | Cc1ccc2c(C(C[N+](=O)[O-])c3ccccc3)c(-c3ccccc3)[nH]c2c1 (centres undefined) | 1.05% [9.5 µM] (active) | 42.3% [9.5 µM] | 42.2% [9.5 µM] | 35% [9.5 µM] | 43.7% [9.5 µM] | 36.7% [9.5 µM] | 21.5% [9.5 µM] | -1.59% [9.5 µM] (active) | 19.5% [9.5 µM] | 21.2% [9.5 µM]
6 | COc1cccc(-c2nc3sccn3c2-c2ccnc(NCCNS(=O)(=O)c3ccc(F)cc3)c2)c1 | 21.3% | 28.2% | 27.1% | 16.7% | 46.5% | 13% | 18.4% | 18.2% | 14.2% | 7.99% (active)
7 | O=C(N/N=C/c1c[nH]c2ccccc12)c1cc(-c2ccccc2)on1 | 101% | 87.9% | 92.3% | 60.7% | 125% | 87.6% | 69.7% | 78.6% | 46.1% | 69.5%
8 | O=C1c2cc3c(cc2-c2c1c1ccc(Cl)cc1c(=O)n2CCCN1CCOCC1)OCO3 | 100% | 93.8% | 46.3% | 44.5% | 103% | 13.1% | 21.4% | 76.2% | 20.7% | 8.7% (active)
9 | CCOC(=O)n1cc(-c2nonc2-c2cn(C)c3ncccc23)c2ccccc21 | 90.1% | 61.2% | 87.1% | 58.4% | 98.3% | 80.1% | 58.1% | 99% | 86.6% | 69.8%
10 | CCOC(=O)c1c(CN2CCN(C)CC2)nc2ccc(Cl)cc2c1-c1ccccc1 | 80% | 66.4% | 92.8% | 47.3% | 82.6% | 91.7% | 52.8% | 90.7% | 37.7% | 32.5%
11 | CC(C)(O)c1cn(CCCCN2C(=O)C(=O)c3ccccc32)nn1 | 101% | 93.7% | 102% | 82.7% | 108% | 104% | 93.9% | 71.7% | 101% | 94.6%
12 | C=C1c2nc3ccccc3n2C=C(c2ccc(Cl)cc2)N1Cc1ccc(OC)cc1 | 70.4% | 71.3% | 92.2% | 52.2% | 138% | 89.5% | 85.7% | 90.5% | 86.3% | 64.8%
13 | O=C(Cc1ccccc1Nc1c(Cl)cccc1Cl)NN1C(=O)/C(=C/c2ccc(Br)cc2)SC1=S | 99.9% | 98.5% | 100% | 90.9% | 107% | 104% | 100% | 107% | 107% | 107%
14 | COc1cc2nc(N3CCCC3)nc(NCc3ccccc3)c2cc1OC | 106% | 74.7% | 69.6% | 52.1% | 100% | 62.2% | 65.8% | 36.3% | 5.92% (active) | 35.4%
15 | Cn1cc(C(=O)c2nc(-c3c[nH]c4ccc(F)cc34)no2)c2cc(F)ccc21 | 98.1% | 89.8% | 95.1% | 69.5% | 113% | 96.1% | 82.5% | 112% | 91.7% | 95.2%
16 | CSc1nc(Nc2cccc(NC(=O)CCl)c2)c(C#N)c(-c2cccc([N+](=O)[O-])c2)n1 | 57.5% | 74.1% | 34% | 67.2% | 137% | 84.2% | 52.2% | 96.6% | -14.4% (active) | 1.11% (active)
17 | COc1cccc(-c2nc3sccn3c2-c2ccnc(NCCCNS(=O)(=O)c3cccc(F)c3)c2)c1 | 7.47% (active) | 31% | 28.5% | 11.4% | 61.1% | 20.7% | 19.7% | 64.4% | 9.96% (active) | 3.29% (active)
18 | CN(C)S(=O)(=O)c1cccc(-c2nc3sc4c(c3c(=O)[nH]2)CCCC4)c1 | 36.9% | 56.1% | 28.3% | 29.6% | -20.5% (active) | 96.5% | 65.5% | -29.8% (active) | 35.5% | 56.9%
19 | COc1cccc(/C=C2\SC(=Nc3ccc(NC(C)=O)cc3)NC2=O)c1OC | 110% | 103% | 94.6% | 60.8% | 97.7% | 82.5% | 67.9% | 58.7% | 97.1% | 99.2%
20 | COc1cc2nnc3c4cccnc4[nH]c3c2cc1OC | 80.1% | 73.1% | 33% | -52.8% (active) | 42.9% | -36.7% (active) | -14.7% (active) | 106% | -37.5% (active) | 
21 | CC(O)CN1CC(O)=C(c2nc3ccccc3s2)C1=N (centres undefined) | 95.1% | 108% | 103% | 90.3% | 131% | 228% | 101% | 116% | 97.4% | 103%
22 | COc1ccc(C2Nc3c(c(C(C)(C)C)nn3-c3ccccc3)C(=O)CS2)cc1 (centres undefined) | 98.8% | 93.9% | 99.8% | 72% | 100% | 99.9% | 81.9% | 113% | 83.9% | 75.7%
23 | COc1cc2c(cc1-c1c(C)noc1C)ncc1nc(C3CCCC3)n([C@H](C)COC(F)F)c12 | 67.8% | 44.2% | 57.3% | -30% (active) | 30.6% | 32.9% | 18.7% | -27.3% (active) | 48.7% | 42.3%
24 | CCCOc1ccc2nc(NC(=O)OC)[nH]c2c1 | -1.33% (active) | 57.1% | 23.2% | 37.5% | 35.7% | 31.5% | 51.7% | 9.31% (active) | 7.62% (active) | 17.7%
